# Calls of active or inactive are those of the source. Calls come from the whole dose curve; as a rule, active = well fitted curve in the direction sought with a large enough effect; inactive = flat fitted curve, though single readings scatter.
# Test: Quantitative high throughput screen for delayed death inhibitors of the malarial parasite plastid: Hit Validation with 3D7 at 96 hr using Flow Cytometry
# Conditions: P. falciparum 3D7 in erythrocytes, SYBR/MitoTracker flow cytometry
# Text: The goal of this screen is to discover new antimalarial compounds that act by inhibiting the development of the apicoplast organelle in the malarial parasite Plasmodium falciparum. Some antibiotics, such as azithromycin and tetracycline, are known to interfere with the apicoplast translational machinery, and have a potent antimalarial effect. […] We developed a cell-based quantitative high throughput screen that leverages this "delayed death" phenotype to enrich for compounds that target the apicoplast. To detect small molecules that cause the delayed death phenotype, erythrocytes infected with firefly luciferase-expressing parasites were incubated with compounds for either one or two generations, corresponding to 48 and 96 hours, respectively. Growth inhibition was detected by a decrease in luciferase activity. Compounds that inhibited parasite growth in the second generation at least five-fold more potently than in the first generation were defined as delayed death inducing. These compounds were selected for confirmatory screening using a flow cytometry based assay. This hit validation assay used the 3D7 cell line and measured at 96 hours. NIH Molecular Libraries Probe Production Network [MLPCN] NIH Chemical Genomics Center [NCGC] MLPCN Grant: R21 NS059500 Assay Provider: David Fidock and Eric Ekland, Columbia University
# Test compounds were diluted in 20 microliters of complete media (RPMI 1640 with 0.5% w/v Albumax (GIBCO), 24 mM sodium bicarbonate (Sigma) and 10 ug/mL gentamycin (Gibco)) in clear 384-well plates (Greiner). All liquid handling was conducted using a Bio Tek Precision 2000 pipetting system. Twenty microliters of infected erythrocytes, 0.2% parasitemia (for 48 hour time points) or 0.1% parasitemia (for 96 hour time points) were added to the compound dilutions (1% hematocrit, final concentration; 40 microliters, total culture volume). The assay plates were incubated for 48 hours, or 96 hours, at 37 masculine C in a humidified chamber (Billups- Rothenberg, Del Mar, CA, USA), gassed with 5%CO2/5%O2/ 90%N2. After two generations (96hours), 5 microliters of culture were harvested and transferred to a second 384 well plate for fluorescent staining. Samples were stained with 30 microliters of 2 x SYBR Green I (Invitrogen) and 150nM MitoTracker Deep Red (Invitrogen) diluted in 0.9% NaCl, 0.2% dextrose (Baxter) supplemented with 2.5% Fetal Calf Serum (Gibco) (saline/FCS). Mature erythrocytes lack nuclei and mitochondria, therefore only parasitized erythrocytes retain the SYBR Green I and MitoTracker Deep Red. After 30 minutes at 37 masculine C, the stained cells were diluted in an additional 60 microliters of saline/FCS. The samples were harvested directly from the 384 well plate using a Hypercyt High Capacity Flow Platform (Intellicyt) paired with a C6 Flow Cytometer (Accuri). The flow cytometry files were analyzed using FlowJo software (FlowJo).
row,Structure (SMILES),Potency
1,CCOC(=O)c1ccc2c(c1)n(CC)c(/C=C/N(C)c1ccccc1)[n+]2CC,0.209 µM (active)
2,c1csc(CNc2ncnc3nc[nH]c23)c1,23.4 µM (active)
